From PubChem BioAssay
Compounds with a hit are over-represented: about 4.5% of the library has one in this group of screens.
697 NFkB inh = lowers PMA/ionomycin-induced NF-kB signal in 697 B cells; AID 435022; actives 0.33% (n = 330,000); inhibition, % at 4 µM; 697 B-cell NF-kB luciferase reporter, 16 h; in the data active means inhibition above about 35%
Gli-Sufu antag = blocks Gli-Sufu signaling in a luciferase reporter | Sufu-KO-LIGHT fibroblasts, Gli luciferase reporter luminescence | inhibition, % at 5 µM | actives 0.74% (n = 340,000) | AID 588413;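 active means inhibition above about 55%, limit read from the data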
CSC inhib = cancer stem cell inhibition | AID 2717 | inhibition, % at 7.5 µM | actives 1.1% (n = 300,000) | cancer stem cell-like cells viability, luminescence; in the data active means inhibition above about 75%; inconclusive means no clear call, values can overlap the other calls; tested in HMLE shEcad cells
aSyn 5UTR inh = 5' untranslated region of α-synuclein, MLPCN primary screen; alpha-synuclein 5'UTR reporter, inhibitor activity; inhibition, % (tested at 7.5 µM); actives 0.82% (n = 300,000); in the data active means inhibition above about 60%; inconclusive means no clear call, values can overlap the other calls;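 further: H4 neuroglioblastoma cells stably carrying SNCA 5'UTR luciferase fusion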
Mdm2-MdmX inh = human Mdm2/MdmX binding inhibition. AID 485346. actives 3% (n = 330,000). SaOS-2 split-luciferase Mdm2/MdmX complementation, luminescence. inhibition, % at 8 µM. O15151+Q00987;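 active means inhibition of at least 50% at 8 µM in the primary screen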
Target sequence (O15151 whole entry, looked up): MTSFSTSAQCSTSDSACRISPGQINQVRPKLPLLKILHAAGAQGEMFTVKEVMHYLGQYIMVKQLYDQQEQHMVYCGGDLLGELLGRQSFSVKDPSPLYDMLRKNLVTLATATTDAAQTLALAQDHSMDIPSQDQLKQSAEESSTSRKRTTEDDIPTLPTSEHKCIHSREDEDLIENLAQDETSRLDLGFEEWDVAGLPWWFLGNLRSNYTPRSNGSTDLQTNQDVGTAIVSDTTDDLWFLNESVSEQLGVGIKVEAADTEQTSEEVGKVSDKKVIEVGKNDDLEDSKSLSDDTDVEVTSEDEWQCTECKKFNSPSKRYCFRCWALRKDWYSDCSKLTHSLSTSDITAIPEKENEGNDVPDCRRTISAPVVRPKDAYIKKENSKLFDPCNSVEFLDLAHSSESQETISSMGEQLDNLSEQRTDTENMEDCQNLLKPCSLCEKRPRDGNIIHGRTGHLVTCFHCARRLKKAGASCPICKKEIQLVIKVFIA
Target sequence (Q00987 whole entry, looked up): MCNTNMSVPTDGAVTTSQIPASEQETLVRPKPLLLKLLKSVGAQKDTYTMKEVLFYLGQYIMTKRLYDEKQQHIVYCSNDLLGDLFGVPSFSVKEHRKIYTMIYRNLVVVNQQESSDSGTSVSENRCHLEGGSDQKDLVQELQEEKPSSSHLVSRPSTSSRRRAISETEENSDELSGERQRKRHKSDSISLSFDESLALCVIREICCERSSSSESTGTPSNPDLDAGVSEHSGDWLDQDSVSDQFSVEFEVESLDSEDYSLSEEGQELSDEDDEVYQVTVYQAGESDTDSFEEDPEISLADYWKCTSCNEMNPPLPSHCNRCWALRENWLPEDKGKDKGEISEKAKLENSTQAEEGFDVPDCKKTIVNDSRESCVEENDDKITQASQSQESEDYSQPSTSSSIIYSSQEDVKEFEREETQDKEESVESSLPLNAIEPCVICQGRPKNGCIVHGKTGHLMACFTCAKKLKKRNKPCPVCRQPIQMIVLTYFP
Jurkat NFkB inh = inhibitors of the PMA/ionomycin-induced NF-kB reporter in Jurkat cells; PMA/ionomycin-induced NF-kB luciferase reporter, luminescence; inhibition, % at 4 µM; actives 0.53% (n = 330,000); AID 435003; in the data active means inhibition above about 50%
Mdm2 MdmX conf = human Mdm2/MdmX binding inhibition, confirmed. AID 489028. shares compounds with Mdm2-MdmX inh. luminescent assay. inhibition, % at 8 µM. actives 55% (n = 10,000); in the data active means inhibition above about 40%
Full FLuc ctr = full-length luciferase inhibition in Mdm2/MdmX counter-screen; shares compounds with Mdm2-MdmX inh; SaOS-2 full-length luciferase counterscreen, luminescence; inhibition, % at 8 µM; actives 77% (n = 6,200); AID 504607;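 active means mean inhibition at 8 µM reaching about 37%, which flags the compound as non-specific, limit read from the data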;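 further: p53-null SaOS-2 cells with luciferase driven by a doxycycline-inducible promoter; compound on cells about two nights before reading with doxycycline added after day one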
Large screens that a line does not name were inactive (follow-up assays come after a bar, where shown).

COc1cc(-c2cc(C(=O)Nc3cccc(C(C)=O)c3)c3ccccc3n2)cc(OC)c1OC	Mdm2-MdmX inh 61 | Mdm2 MdmX conf inactive | Full FLuc ctr 82
c1ccc2c(Nc3nc(-c4ccncc4)nc4ccccc34)cccc2c1	CSC inhib inconclusive, Mdm2-MdmX inh 62 | Mdm2 MdmX conf 59 | Full FLuc ctr 72
NC(=O)c1nc(-c2cccs2)nc2c1[nH]c(=O)n2-c1ccc(F)cc1	Mdm2-MdmX inh 100 | Mdm2 MdmX conf 67 | Full FLuc ctr 81
CC(=O)Nc1ccc(S(=O)(=O)N2CCC(C(=O)NC3CCCC3)CC2)cc1	none
Cc1[nH]c2ccccc2c1CCNC(=O)c1ccc2c(c1[N+](=O)[O-])C(=O)c1ccccc1C2=O	Mdm2-MdmX inh 68.8 | Mdm2 MdmX conf inactive
COc1cccc(/C=N/NC(=O)c2c(C)nc3ccc(Br)cn23)c1O	Gli-Sufu antag 88, CSC inhib 89, aSyn 5UTR inh 71, Mdm2-MdmX inh 67 | Mdm2 MdmX conf 74 | Full FLuc ctr inactive
O=C(COc1ccccc1[N+](=O)[O-])Nc1ccc2oc(=O)ccc2c1	none
NC(=O)c1ccc(N=Cc2ccc([N+](=O)[O-])s2)cc1	none (no result: 697 NFkB inh, aSyn 5UTR inh, Mdm2-MdmX inh, Jurkat NFkB inh)
Cc1nc(N2CCN(C)CC2)c2c(C)c(C(=O)Nc3ccc(C)c(F)c3)sc2n1	Mdm2-MdmX inh 50 | Mdm2 MdmX conf inactive
CCCCC1CCC(C(=O)N(CC(C)C)c2c(N)n(Cc3ccccc3)c(=O)[nH]c2=O)CC1 (stereo not drawn)	CSC inhib 91, Mdm2-MdmX inh 97 | Mdm2 MdmX conf inactive
COC(=O)Nc1cc(C)nc2ccccc12	none
CC(=O)n1cc([C@H]2C=C(C(=O)N3CCOCC3)O[C@@H](OCCCCO)C2)c2ccccc21	none
O=C(CCl)N(c1ccccc1)C1CCS(=O)(=O)C1 (stereo not drawn)	Mdm2-MdmX inh 99 | Mdm2 MdmX conf 93 | Full FLuc ctr 55
O=C(NNS(=O)(=O)c1ccc([N+](=O)[O-])cc1)c1cnn(-c2ccccc2)c1-n1cccc1	none
CC(NC(=O)Cn1cccc1)c1ccccc1 (stereo not drawn)	none
Cn1ccnc1CN1CCCCC1C(=O)Nc1ccc(Oc2cccnc2)cc1 (stereo not drawn)	Mdm2-MdmX inh 51.0 | Mdm2 MdmX conf 73.7 | Full FLuc ctr 64.5
CC(=O)Nc1ccc(NC(=O)CN(c2ccc(C34CC5CC(CC(C5)C3)C4)cc2)S(C)(=O)=O)cc1	Mdm2-MdmX inh 56.2 | Mdm2 MdmX conf inactive
C=CCC[C@@H](Cc1ccc(F)cc1)C(=O)OC[C@@H](NC(=O)[C@@H](CC=C)CC(=O)N(CCO)Cc1ccccc1)c1ccccc1	Mdm2-MdmX inh 88.0 (no result: CSC inhib, aSyn 5UTR inh) | Mdm2 MdmX conf inactive
CCN(CC)c1nc(-c2ccccc2)nc2ccccc12	none
COc1cc(C#Cc2c(-c3cncn3C)n(C)c3ccc(Br)cc23)cc(OC)c1	Mdm2-MdmX inh 75 (no result: CSC inhib, aSyn 5UTR inh) | Mdm2 MdmX conf inactive
O=C(Cc1c[nH]c2ccccc12)Nc1nnc(C2CC2)s1	Mdm2-MdmX inh 79 | Mdm2 MdmX conf 65 | Full FLuc ctr 84
COc1ccc2[nH]c(C(=O)N/N=C/c3ccc(O)cc3O)cc2c1	CSC inhib 100.2, Mdm2-MdmX inh 71.0 | Mdm2 MdmX conf 83.3 | Full FLuc ctr inactive
O=C(CCCCCn1c(=S)[nH]c2cc3c(cc2c1=O)OCO3)NCCc1ccccc1	none
N=c1n(CC(=O)c2ccc(Br)s2)c2ccccc2n1Cc1ccccc1	Mdm2-MdmX inh 97 | Mdm2 MdmX conf 62 | Full FLuc ctr 53
O=C(Nc1cc([N+](=O)[O-])ccc1N1CCCC1)c1cccs1	none
Cc1c(C(=O)N2CCN(c3ccccc3)CC2)oc2c1C(=O)CC(C)(C)C2	none
O=C1c2ccccc2C(=O)c2c1oc(C(F)(F)F)c2C(=O)c1ccccc1	CSC inhib 116.8, aSyn 5UTR inh 100.9, Mdm2-MdmX inh 84.4 | Mdm2 MdmX conf 81.5 | Full FLuc ctr 49.6
COc1ccc(NC(=O)C2CC(=O)N(CCc3ccc(F)cc3)C2)c(OC)c1 (stereo not drawn)	none
COc1ccc(C2CC(O)(c3ccccc3)Oc3c(C)ccc(C)c32)cc1 (stereo not drawn)	Mdm2-MdmX inh 51 (no result: CSC inhib) | Mdm2 MdmX conf inactive
Cc1sc2ncnc(Sc3nnnn3-c3ccc(Cl)cc3)c2c1C	Mdm2-MdmX inh 100.6 | Mdm2 MdmX conf 79.0 | Full FLuc ctr 53.8
CCN1CCN(c2ncnc3c2cnn3-c2ccccc2)CC1	none
Cc1nc2c(C)cccn2c1/C(O)=C1\C(=O)C(=O)N(CCN2CCOCC2)C1c1cccs1 (stereo not drawn)	none (no result: CSC inhib)
Cc1ccc2c(c1)N(C(=O)CCC(=O)NC1CCCCCC1)CC(C)O2 (stereo not drawn)	none
COc1ccc(Cl)cc1NC(=S)N1CC(C)OC(C)C1 (stereo not drawn)	none
COc1cc(NC(=O)c2cc(-c3ccccc3Cl)on2)cc(OC)c1OC	Mdm2-MdmX inh 65 | Mdm2 MdmX conf 54 | Full FLuc ctr 52
Cc1ccc(NC(=O)Nc2nc(-c3ccc(C)s3)cs2)cc1	none
COC(=O)c1ccc(/C=C2/SC(=S)N(CCCC(=O)Nc3ccccn3)C2=O)cc1	Mdm2-MdmX inh 75.5 | Mdm2 MdmX conf inactive
O=C(CCc1c[nH]c2ccccc12)NC(Cc1ccccc1)C(=O)O (stereo not drawn)	none
COc1cc(C(=O)NC(=S)Nc2ccc(NC(=O)c3ccco3)cc2)cc(OC)c1OC	Mdm2-MdmX inh 54 | Mdm2 MdmX conf inactive
O=C(CCn1c(=S)oc2ccccc21)N1CCCCC1	none
COc1ccc(NC(=O)c2cccc(S(=O)(=O)N3CCN(C)CC3)c2)c(OC)c1	none
COCCC(=O)N1CCC(Oc2ccc(C(=O)N3CCC(N(C)C)C3)cc2)CC1 (stereo not drawn)	none
O=C(NCc1cccnc1)c1ccc(COc2ccc3c(c2)CCC3)o1	none
COc1ccc(CNCCC(c2ccc(OC(C)C)cc2)c2ccccc2OC)cc1OC (stereo not drawn)	Mdm2-MdmX inh 56 | Mdm2 MdmX conf 40 | Full FLuc ctr 66
CC(C)c1ccc(O)c(C(=O)c2cnn(-c3ccccc3)c2)c1	none
CCc1noc(C)c1C(=O)OCC(=O)c1ccccc1OC	none
Cc1ccc(-n2c(C)cc(/C=C3\NC(=O)NC3=O)c2C)c(C)c1	none (no result: CSC inhib)
COc1ccc(-c2cc(-c3cccs3)c(C#N)c(SCC(=O)NCc3ccccc3)n2)cc1	Mdm2-MdmX inh 61 | Mdm2 MdmX conf inactive
Cn1c(=O)c2c(nc(NCCNC(=O)c3ccco3)n2Cc2ccc(Cl)cc2Cl)n(C)c1=O	none
COc1ccc2cc1Oc1ccc(cc1)C[C@H]1c3cc(c(OC)cc3CCN1C)Oc1c(OC)c(OC)cc3c1[C@H](C2)N(C)CC3	Mdm2-MdmX inh 100.4 | Mdm2 MdmX conf 99.5 | Full FLuc ctr 51.5
N/C(=N\OC(=O)c1ccc(=O)n(Cc2ccc(Cl)cc2)c1)c1ccccn1	Mdm2-MdmX inh 66.6 | Mdm2 MdmX conf inactive
Clc1ccc(-c2ccc(CNCc3ccccn3)o2)cc1	none
COc1ccc(C(NC(=O)c2cccnc2)c2cc(Cl)c3cccnc3c2O)cc1OC (stereo not drawn)	aSyn 5UTR inh 76, Mdm2-MdmX inh 75 (no result: CSC inhib) | Mdm2 MdmX conf 78 | Full FLuc ctr inactive
Cc1cc(C)n(-c2nc(Nc3ccccc3C)nc(-n3nc(C)cc3C)n2)n1	Mdm2-MdmX inh 67 (no result: Gli-Sufu antag) | Mdm2 MdmX conf inactive
